# Measurements taken from the supplement of paper PMC9446081.
# In all, about 39,000 compounds went through this assay and about 220 (0.56%) showed activity. The list comes from a sample in which actives are over-represented; it also holds similar structures and randomly drawn compounds.
# Test system: Escherichia coli K-12 BW25113
# Test: relative growth (OD600 normalised to plate interquartile mean) (fraction); higher = less growth inhibition, active = 0.2 or less
# Conditions: 50 µM; LB; incubation time: overnight (16-24 h)
# 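Note: Wild-type cells incubated without shaking, value is the mean of two biological replicates.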
row,SMILES,relative growth
1,C[C@@H]1CN([C@H](C)CO)C(=O)CCCn2cc(nn2)CO[C@@H]1CN(C)Cc1ccc2c(c1)OCCN2C,1.02 (inactive)
2,Cc1nnc(SCC2=C(C(=O)O)N3C(=O)[C@@H](N)[C@H]3SC2)s1,1 (inactive)
3,COc1ccc(S(=O)(=O)N(C)C[C@@H]2Oc3ncc(C#Cc4ccc(OC)c(OC)c4)cc3C(=O)N([C@H](C)CO)C[C@@H]2C)cc1,0.91 (inactive)
4,CCc1nc2ccc(C(=O)Nc3cccc(OC)c3)cn2c1N(CC)Cc1cccc(Br)c1,1.01 (inactive)
5,CC1=C(C(=O)O)N2C(=O)[C@H](NC(=O)[C@@H](N)c3ccccc3)[C@H]2SC1,1.02 (inactive)
6,CC(C)(O/N=C(\C(=O)N[C@@H]1C(=O)N2C(C(=O)O)=C(C[N+]3(CCNC(=O)c4ccc(O)c(O)c4Cl)CCCC3)CS[C@H]12)c1csc(N)n1)C(=O)O,0.0469 (active)
7,Cc1noc(C)c1NC(=O)Nc1cccc2c1O[C@@H](CN(C)Cc1ccc(-c3ccccc3)cc1)[C@H](C)CN([C@@H](C)CO)C2=O,1.01 (inactive)
8,O=C1CN(N=Cc2ccc([N+](=O)[O-])o2)C(=O)N1,0.0462 (active)
9,O=C(O)c1cn(C2CC2)c2cc(N3CCC(O)(COc4ccc(N5C[C@H](CO)OC5=O)cc4F)CC3)c(F)cc2c1=O,0.111 (active)
10,O=C(O)CCC(=O)N1CC(=O)Nc2ccccc21,0.964 (inactive)
11,C[N+](C)(C)CCCCCC[N+](C)(C)C.[Br-].[Br-],0.862 (inactive)
12,CN1CCN(c2c(F)cc3c(=O)c(C(=O)O)cn4c3c2OCN4C)CC1,0.0475 (active)
13,COC(=O)[C@H](Cc1ccc(N=[N+]=[N-])cc1)N1CC2=C[C@@H](C3CC3)n3c(=O)n(C)c(=O)n3[C@H]2[C@@H]1[C@@H](O)Cc1ccccc1,0.989 (inactive)
14,O=C(C[C@H]1C[C@@H]2c3cc(NS(=O)(=O)c4ccc(F)cc4)ccc3O[C@@H]2[C@@H](CO)O1)NCc1ccccn1,1.01 (inactive)
15,NC(=O)NN=Cc1ccc([N+](=O)[O-])o1,0.0474 (active)
16,Cc1n[nH]c(=S)n1N,0.968 (inactive)
17,CCn1cc(C(=O)O)c(=O)c2cc(F)c(N3CCN(C)CC3)cc21.CS(=O)(=O)O,0.0455 (active)
18,C[C@H]1CN([C@@H](C)CO)C(=O)c2ccccc2-c2ccccc2CO[C@H]1CN(C)S(=O)(=O)c1ccc(C(F)(F)F)cc1,1.04 (inactive)
19,COc1ccc(C(=O)O)c(O)c1OC,1.03 (inactive)
20,C[C@H]1CN([C@@H](C)CO)C(=O)c2cc(-c3ccncc3)cnc2O[C@H]1CN(C)S(=O)(=O)c1ccccc1,1.01 (inactive)
21,Cc1noc(C)c1S(=O)(=O)N(C)C[C@@H]1Oc2ccc(NS(C)(=O)=O)cc2CC(=O)N([C@@H](C)CO)C[C@H]1C,1.01 (inactive)

row,SMILES,relative growth
1,O=C(C[C@H]1C[C@@H]2c3cc(NC(=O)C4CCOCC4)ccc3O[C@@H]2[C@@H](CO)O1)NCc1cc(F)ccc1F,0.984 (inactive)
2,Cc1ccc(S(=O)(=O)N(C)C[C@@H]2Oc3ccc(NS(=O)(=O)c4cccs4)cc3CC(=O)N([C@H](C)CO)C[C@H]2C)cc1,1 (inactive)
3,C[C@@H]1CN([C@@H](C)CO)C(=O)c2cc(-c3cccc(C(=O)N(C)C)c3)cnc2O[C@H]1CN(C)S(=O)(=O)c1ccccc1,1.01 (inactive)
4,CCn1nc(C(=O)O)c(=O)c2cc3c(cc21)OCO3,0.0537 (active)
5,C[C@H]1CN([C@@H](C)CO)C(=O)c2cc(NS(=O)(=O)c3cn(C)cn3)ccc2O[C@H]1CN(C)Cc1ccc(C(=O)Nc2ccccc2N)cc1,1.04 (inactive)
6,Oc1c(I)cc(I)c2cccnc12,1.04 (inactive)
7,COc1ccc(CN(C)C[C@H]2OCCCC[C@H](C)Oc3ccc(NS(=O)(=O)c4ccc(C)cc4)cc3C(=O)N([C@@H](C)CO)C[C@@H]2C)cc1,0.982 (inactive)
8,Cc1ccc2c(c1)[C@](C)(O)CCS2,1.01 (inactive)
9,NC[C@H]1O[C@H](O[C@@H]2[C@H](O)[C@@H](O[C@H]3O[C@H](CO)[C@@H](O)[C@H](N)[C@H]3O)[C@H](N)C[C@@H]2N)[C@H](O)[C@@H](O)[C@@H]1O,0.983 (inactive)
10,CC(=O)On1cc(F)c(=O)[nH]c1=O,0.0691 (active)
11,C[C@@H]1CN([C@@H](C)CO)C(=O)c2cc(NC(=O)Nc3ccc4c(c3)OCO4)ccc2O[C@@H](C)CCCCO[C@@H]1CN(C)C(=O)NC1CCCCC1,1.04 (inactive)
12,CN(C)C(=O)C[C@@H]1CC[C@@H]2[C@H](COC[C@H](O)CN2S(=O)(=O)c2ccccc2)O1,1.02 (inactive)
13,CC(C)NC(=O)N(C)C[C@@H]1Oc2c(NC(=O)C3CCOCC3)cccc2C(=O)N([C@@H](C)CO)C[C@H]1C,0.977 (inactive)
14,CCn1cc(C(=O)N2CCN(C)CC2)c(=O)c2cc(S(=O)(=O)N(C)C)ccc21,0.974 (inactive)
15,C/C=C/c1ccc2c(c1)O[C@@H](CN(C)C(=O)c1ccc3c(c1)OCO3)[C@@H](C)CN([C@H](C)CO)S2(=O)=O,1.01 (inactive)
16,CN(C)c1cc(NC(=O)CNC(C)(C)C)c(O)c2c1C[C@H]1C[C@H]3[C@H](N(C)C)C(=O)[C@@H](C(N)=O)C(=O)[C@@]3(O)C(=O)[C@H]1C2=O,1.01 (inactive)
17,C[C@@H]1CN([C@H](C)CO)C(=O)c2cc(NS(=O)(=O)c3ccc(F)cc3)ccc2O[C@H]1CN(C)S(=O)(=O)c1cn(C)cn1,1.04 (inactive)
18,C[C@H](CO)N1C[C@H](C)[C@H](CN(C)S(=O)(=O)c2cccs2)Oc2ncc(-c3cccc(F)c3)cc2C1=O,0.97 (inactive)
19,O=C(C[C@H]1C[C@@H]2c3cc(NC(=O)Cc4ccncc4)ccc3O[C@@H]2[C@@H](CO)O1)NCCN1CCCCC1,0.983 (inactive)
20,COc1ccc(S(=O)(=O)Nc2ccc3c(c2)C(=O)N([C@H](C)CO)C[C@H](C)[C@H](CN(C)C(=O)Nc2ccccc2)OCCCC[C@@H](C)O3)cc1,0.996 (inactive)
21,C[C@@H]1CN([C@@H](C)CO)C(=O)CCCn2nncc2CO[C@@H]1CN(C)C(=O)c1ccc(N2CCN(C)CC2)cc1,0.987 (inactive)

row,SMILES,relative growth
1,O=c1c(O[C@@H]2O[C@H](CO)[C@@H](O)[C@H](O)[C@@H]2O[C@H]2OC[C@](O)(CO)[C@H]2O)c(-c2ccc(O)c(O)c2)oc2cc(O)cc(O)c12,1.02 (inactive)
2,CCCCCCCCCCCCCCCC[N+](C)(C)Cc1ccccc1.[Cl-],0.0933 (active)
3,CCOC(=O)Cn1cc(F)c(=O)[nH]c1=O,1.06 (inactive)
4,Cc1cc(C(=O)Nc2cccc3c2O[C@@H](CN(C)C(=O)Nc2ccc4c(c2)OCO4)[C@@H](C)CN([C@@H](C)CO)C3=O)n(C)n1,0.987 (inactive)
5,C[C@@H]1CN([C@@H](C)CO)C(=O)c2cc(NC(=O)C3CCCCC3)ccc2O[C@@H]1CN(C)C(=O)Nc1cccc2ccccc12,1.01 (inactive)
6,C[C@H]1CN([C@@H](C)CO)C(=O)c2cc(N(C)C)ccc2O[C@H]1CN(C)S(C)(=O)=O,0.993 (inactive)
7,C[C@@H]1CN([C@@H](C)CO)C(=O)Cc2cc(NS(=O)(=O)c3ccc(F)cc3)ccc2O[C@@H]1CN(C)S(C)(=O)=O,1 (inactive)
8,C[C@H](CO)N1C[C@H](C)[C@@H](CN(C)C(=O)Nc2ccc(F)cc2)OCc2ccccc2-c2ccccc2C1=O,0.975 (inactive)
9,COc1ccc(NC(=O)Nc2ccc3c(c2)C(=O)N([C@@H](C)CO)C[C@H](C)[C@H](CN(C)S(C)(=O)=O)O3)cc1,0.991 (inactive)
10,O=C(Cn1cnnn1)NC1C(=O)N2C(C(=O)O)=C(CSc3nncs3)CSC12 (stereo unspecified),0.0457 (active)
11,Cn1cc(-c2[nH]c3cc(NC(=O)[C@H](N)C4CCCCC4)cc4c3c2C=NNC4=O)cn1,0.161 (active)
12,CCn1cc(C(=O)O)c(=O)c2cnc(N3CCNCC3)nc21,0.05 (active)
13,C[C@H](CO)N1C[C@H](C)[C@@H](CN(C)C(=O)c2cnccn2)Oc2cc(Br)ccc2S1(=O)=O,0.986 (inactive)
14,Cc1noc(C)c1NC(=O)N(C)C[C@@H]1Oc2ncc(C#CCN(C)C)cc2C(=O)N([C@H](C)CO)C[C@@H]1C,0.979 (inactive)
15,C[C@H](CO)N1C[C@H](C)[C@H](CN(C)Cc2ccc(C(=O)O)cc2)Oc2ccc(NC(=O)CCCN(C)C)cc2C1=O,1.01 (inactive)
16,NCc1ccccc1CC(=O)NC1C(=O)N2C(C(=O)O)=C(CSc3nnnn3CC(=O)O)CSC12 (stereo unspecified),0.0453 (active)
17,C[C@@H]1CN([C@@H](C)CO)S(=O)(=O)c2ccc(C#CC(C)(C)O)cc2O[C@@H]1CN(C)Cc1ccccc1,1 (inactive)
18,COc1ccc(S(=O)(=O)N(C)C[C@H]2Oc3c(NC(=O)C4CC4)cccc3C(=O)N([C@H](C)CO)C[C@@H]2C)cc1,0.992 (inactive)
19,C[C@@H]1CCCCO[C@@H](CN(C)C(=O)C2CCCCC2)[C@H](C)CN([C@H](C)CO)C(=O)c2cc(NS(=O)(=O)c3ccccc3)ccc2O1,0.989 (inactive)
